Reference: PubChem BioAssay (NCATS)
Records with an inconclusive call do not appear. A call without a number means that no potency is given here. Activity calls are given as the source filed them. Calls follow the shape of the dose curve; as a rule, active = well fitted curve in the direction sought with a large enough effect; inconclusive = small, poorly fitted or top-dose-only effect, or another doubt; inactive = no such curve, though single readings can be large; an effect the other way counts as inactive or inconclusive.

Legend:
[1] = P-glycoprotein substrates identified in KB-8-5-11 adenocarcinoma cell line, qHTS therapeutic library screen (AID 1346987); also: nearly all actives have a fitted effect of over 65% in size; also: potency is read from the fitted curve at half-maximal effect
Method in brief: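 Human cervical adenocarcinoma KB-8-5-11 cells, selected in colchicine to over-express P-gp and assayed without it, were exposed for 72 h to titrated compounds. An ATP-based luminescent viability signal gave AC50.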

[2] = biological target: Glutathione peroxidase 1 (Homo sapiens) (UniProt P07203); test: Primary qHTS Assay for Inhibitors of Recombinant Selenoprotein Glutathione Peroxidase 1 (GPX1) (AID 1845191); also: nearly all actives have a fitted effect of over 65% in size
Method in brief: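 GPX1 10 nM, GR 100 nM, GSH 1 mM, NADPH 0.5 mM, CHP 0.5 mM (final). 30-min cpd preincubation, RT. Ex340/Em450 read t=0, t=15 min.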

[3] = Primary qHTS for inhibitors of nuclear receptor binding SET domain protein 2 (NSD2) in an isogenic RCH-ACV NSD2 p.E1099K mutant (9B) (AID 1645876); also: potency is read from the fitted curve at half-maximal effect; nearly all actives have a fitted effect of over 70% in size
[4] = Primary qHTS for inhibitors of nuclear receptor binding SET domain protein 2 (NSD2) in an RCH-ACV wild type WT cells (2C) (AID 1645877); also: potency is read from the fitted curve at half-maximal effect; nearly all actives have a fitted effect of over 70% in size

Glutathione peroxidase 1 (Homo sapiens), sequence (P07203 whole entry, looked up): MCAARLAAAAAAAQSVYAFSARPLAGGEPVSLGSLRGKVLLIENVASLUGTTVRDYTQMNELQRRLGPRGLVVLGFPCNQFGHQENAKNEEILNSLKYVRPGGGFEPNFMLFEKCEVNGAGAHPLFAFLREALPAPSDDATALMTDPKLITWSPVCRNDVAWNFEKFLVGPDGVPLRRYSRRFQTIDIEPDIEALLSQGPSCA

Row | SMILES | Potency [1] | Potency [2] | Potency [3] | Potency [4]
1 | CCCCN(CCCC)C(=S)[S-].CCCCN(CCCC)C(=S)[S-].[Zn+2] | inactive |  |  | 
2 | NS(=O)(=O)c1ccc(N=Nc2c(O)[nH]c3ccc(Br)cc23)cc1 | 11.6 µM (active) | inactive |  | 
3 | O=C(c1ccc(-c2ccc(Cl)cc2)o1)N(Cc1ccccn1)c1ccc(N2CCNCC2)cc1 | inactive | inactive | 13 µM (active) | 16.4 µM (active)
4 | CNC(=O)c1ccc(-c2cnc3cnc(C(=O)N(C)c4ccc(Cl)cc4)cn23)cc1 | inactive | inactive |  | 
5 | CN(C)CCOc1ccc(-c2nc(-c3ccc4c(c3)CC/C4=N/O)c(-c3ccncc3)[nH]2)cc1 | inactive |  | 3.66 µM (active) | 7.31 µM (active)
